Reference: the supplement of paper PMC11732987, “Enantioselective OTUD7B fragment discovery through chemoproteomics screening and high-throughput optimisation” (Communications Chemistry, 2025)
Unmarked numbers belong to inactive results.

Legend:
Assay in all cases: log2 ratio of Biotin-Ahx-Ub-VS probe labelling (fragment/DMSO); higher = less target engagement (more negative = stronger competition), active = hit call of the paper (q ≤ 0.05, log2 ratio ≤ -1)
Conditions in all cases: compound concentration: 200 uM; treatment time: 3 h
[1] = target: T1, USP19 (UniProt O94966)
T1 sequence (whole entry): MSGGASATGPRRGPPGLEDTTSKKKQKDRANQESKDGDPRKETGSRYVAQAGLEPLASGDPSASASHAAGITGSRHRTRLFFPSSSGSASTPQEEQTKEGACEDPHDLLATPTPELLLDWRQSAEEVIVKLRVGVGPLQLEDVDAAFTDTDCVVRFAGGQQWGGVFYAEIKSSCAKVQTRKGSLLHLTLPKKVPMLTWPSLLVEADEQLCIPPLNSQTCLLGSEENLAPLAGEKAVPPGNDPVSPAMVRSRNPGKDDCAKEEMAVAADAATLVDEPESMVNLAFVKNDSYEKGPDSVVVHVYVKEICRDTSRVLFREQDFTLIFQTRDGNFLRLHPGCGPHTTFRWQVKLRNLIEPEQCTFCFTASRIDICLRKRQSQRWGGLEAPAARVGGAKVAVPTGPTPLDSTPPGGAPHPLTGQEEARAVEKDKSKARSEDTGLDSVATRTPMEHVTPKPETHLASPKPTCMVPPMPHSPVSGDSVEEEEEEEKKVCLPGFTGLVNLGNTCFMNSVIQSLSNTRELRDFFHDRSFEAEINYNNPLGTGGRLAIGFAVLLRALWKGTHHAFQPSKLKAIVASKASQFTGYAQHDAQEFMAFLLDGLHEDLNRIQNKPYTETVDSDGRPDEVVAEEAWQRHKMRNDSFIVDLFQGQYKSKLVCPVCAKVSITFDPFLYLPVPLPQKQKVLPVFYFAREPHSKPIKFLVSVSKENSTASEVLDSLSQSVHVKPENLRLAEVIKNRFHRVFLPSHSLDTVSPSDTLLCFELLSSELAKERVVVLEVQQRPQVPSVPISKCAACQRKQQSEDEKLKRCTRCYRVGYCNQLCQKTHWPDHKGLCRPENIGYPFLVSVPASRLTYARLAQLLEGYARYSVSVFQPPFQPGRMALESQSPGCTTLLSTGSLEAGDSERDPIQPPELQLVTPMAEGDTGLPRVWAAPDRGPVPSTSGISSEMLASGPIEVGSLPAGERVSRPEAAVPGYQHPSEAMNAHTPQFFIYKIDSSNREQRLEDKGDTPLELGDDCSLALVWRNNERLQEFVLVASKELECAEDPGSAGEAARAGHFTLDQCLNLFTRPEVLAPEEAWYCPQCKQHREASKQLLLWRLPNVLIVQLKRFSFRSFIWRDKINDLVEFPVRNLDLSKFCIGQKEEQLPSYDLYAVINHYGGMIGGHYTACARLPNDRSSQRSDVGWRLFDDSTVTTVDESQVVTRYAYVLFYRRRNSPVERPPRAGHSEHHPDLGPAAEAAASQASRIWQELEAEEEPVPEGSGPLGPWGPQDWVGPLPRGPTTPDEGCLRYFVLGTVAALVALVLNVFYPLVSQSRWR
In short: (§1)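 Labelled DUBs from HEK293T lysate were NeutrAvidin-enriched, digested with LysC and trypsin, and run by diaPASEF LC-MS/MS. Before that, each 495 µg sample in Tris/CHAPS/IGEPAL buffer with protease inhibitors was treated in triplicate with fragment at 200 µM or vehicle for 3 h, then with Biotin-Ahx-Ub-VS at 0.5 µM final for 1 h. Values are average log2 ratios of fragment over vehicle by unpaired t-test, based on global-median-normalised Spectronaut label-free quantities from proteins with ≥2 unique peptides.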

[2] = target: T2, USP22 (UniProt Q9UPT9)
T2 sequence (whole entry): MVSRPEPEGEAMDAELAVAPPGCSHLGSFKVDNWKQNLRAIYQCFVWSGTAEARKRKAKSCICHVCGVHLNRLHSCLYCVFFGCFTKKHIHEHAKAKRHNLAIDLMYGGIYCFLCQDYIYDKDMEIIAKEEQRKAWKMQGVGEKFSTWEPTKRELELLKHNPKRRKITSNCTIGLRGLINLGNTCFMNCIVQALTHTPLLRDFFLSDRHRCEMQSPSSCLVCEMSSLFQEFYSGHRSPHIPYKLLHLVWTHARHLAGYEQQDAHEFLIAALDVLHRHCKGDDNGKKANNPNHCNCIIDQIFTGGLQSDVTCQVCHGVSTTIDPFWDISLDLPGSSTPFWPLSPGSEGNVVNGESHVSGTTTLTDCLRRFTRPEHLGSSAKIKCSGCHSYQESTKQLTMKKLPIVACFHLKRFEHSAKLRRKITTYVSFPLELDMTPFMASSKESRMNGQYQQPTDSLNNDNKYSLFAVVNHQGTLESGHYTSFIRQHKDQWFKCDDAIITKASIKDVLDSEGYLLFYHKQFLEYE
In short: as §1

[3] = target: USP24 (UniProt Q9UPU5)
Sequence of USP24 (Q9UPU5 whole entry): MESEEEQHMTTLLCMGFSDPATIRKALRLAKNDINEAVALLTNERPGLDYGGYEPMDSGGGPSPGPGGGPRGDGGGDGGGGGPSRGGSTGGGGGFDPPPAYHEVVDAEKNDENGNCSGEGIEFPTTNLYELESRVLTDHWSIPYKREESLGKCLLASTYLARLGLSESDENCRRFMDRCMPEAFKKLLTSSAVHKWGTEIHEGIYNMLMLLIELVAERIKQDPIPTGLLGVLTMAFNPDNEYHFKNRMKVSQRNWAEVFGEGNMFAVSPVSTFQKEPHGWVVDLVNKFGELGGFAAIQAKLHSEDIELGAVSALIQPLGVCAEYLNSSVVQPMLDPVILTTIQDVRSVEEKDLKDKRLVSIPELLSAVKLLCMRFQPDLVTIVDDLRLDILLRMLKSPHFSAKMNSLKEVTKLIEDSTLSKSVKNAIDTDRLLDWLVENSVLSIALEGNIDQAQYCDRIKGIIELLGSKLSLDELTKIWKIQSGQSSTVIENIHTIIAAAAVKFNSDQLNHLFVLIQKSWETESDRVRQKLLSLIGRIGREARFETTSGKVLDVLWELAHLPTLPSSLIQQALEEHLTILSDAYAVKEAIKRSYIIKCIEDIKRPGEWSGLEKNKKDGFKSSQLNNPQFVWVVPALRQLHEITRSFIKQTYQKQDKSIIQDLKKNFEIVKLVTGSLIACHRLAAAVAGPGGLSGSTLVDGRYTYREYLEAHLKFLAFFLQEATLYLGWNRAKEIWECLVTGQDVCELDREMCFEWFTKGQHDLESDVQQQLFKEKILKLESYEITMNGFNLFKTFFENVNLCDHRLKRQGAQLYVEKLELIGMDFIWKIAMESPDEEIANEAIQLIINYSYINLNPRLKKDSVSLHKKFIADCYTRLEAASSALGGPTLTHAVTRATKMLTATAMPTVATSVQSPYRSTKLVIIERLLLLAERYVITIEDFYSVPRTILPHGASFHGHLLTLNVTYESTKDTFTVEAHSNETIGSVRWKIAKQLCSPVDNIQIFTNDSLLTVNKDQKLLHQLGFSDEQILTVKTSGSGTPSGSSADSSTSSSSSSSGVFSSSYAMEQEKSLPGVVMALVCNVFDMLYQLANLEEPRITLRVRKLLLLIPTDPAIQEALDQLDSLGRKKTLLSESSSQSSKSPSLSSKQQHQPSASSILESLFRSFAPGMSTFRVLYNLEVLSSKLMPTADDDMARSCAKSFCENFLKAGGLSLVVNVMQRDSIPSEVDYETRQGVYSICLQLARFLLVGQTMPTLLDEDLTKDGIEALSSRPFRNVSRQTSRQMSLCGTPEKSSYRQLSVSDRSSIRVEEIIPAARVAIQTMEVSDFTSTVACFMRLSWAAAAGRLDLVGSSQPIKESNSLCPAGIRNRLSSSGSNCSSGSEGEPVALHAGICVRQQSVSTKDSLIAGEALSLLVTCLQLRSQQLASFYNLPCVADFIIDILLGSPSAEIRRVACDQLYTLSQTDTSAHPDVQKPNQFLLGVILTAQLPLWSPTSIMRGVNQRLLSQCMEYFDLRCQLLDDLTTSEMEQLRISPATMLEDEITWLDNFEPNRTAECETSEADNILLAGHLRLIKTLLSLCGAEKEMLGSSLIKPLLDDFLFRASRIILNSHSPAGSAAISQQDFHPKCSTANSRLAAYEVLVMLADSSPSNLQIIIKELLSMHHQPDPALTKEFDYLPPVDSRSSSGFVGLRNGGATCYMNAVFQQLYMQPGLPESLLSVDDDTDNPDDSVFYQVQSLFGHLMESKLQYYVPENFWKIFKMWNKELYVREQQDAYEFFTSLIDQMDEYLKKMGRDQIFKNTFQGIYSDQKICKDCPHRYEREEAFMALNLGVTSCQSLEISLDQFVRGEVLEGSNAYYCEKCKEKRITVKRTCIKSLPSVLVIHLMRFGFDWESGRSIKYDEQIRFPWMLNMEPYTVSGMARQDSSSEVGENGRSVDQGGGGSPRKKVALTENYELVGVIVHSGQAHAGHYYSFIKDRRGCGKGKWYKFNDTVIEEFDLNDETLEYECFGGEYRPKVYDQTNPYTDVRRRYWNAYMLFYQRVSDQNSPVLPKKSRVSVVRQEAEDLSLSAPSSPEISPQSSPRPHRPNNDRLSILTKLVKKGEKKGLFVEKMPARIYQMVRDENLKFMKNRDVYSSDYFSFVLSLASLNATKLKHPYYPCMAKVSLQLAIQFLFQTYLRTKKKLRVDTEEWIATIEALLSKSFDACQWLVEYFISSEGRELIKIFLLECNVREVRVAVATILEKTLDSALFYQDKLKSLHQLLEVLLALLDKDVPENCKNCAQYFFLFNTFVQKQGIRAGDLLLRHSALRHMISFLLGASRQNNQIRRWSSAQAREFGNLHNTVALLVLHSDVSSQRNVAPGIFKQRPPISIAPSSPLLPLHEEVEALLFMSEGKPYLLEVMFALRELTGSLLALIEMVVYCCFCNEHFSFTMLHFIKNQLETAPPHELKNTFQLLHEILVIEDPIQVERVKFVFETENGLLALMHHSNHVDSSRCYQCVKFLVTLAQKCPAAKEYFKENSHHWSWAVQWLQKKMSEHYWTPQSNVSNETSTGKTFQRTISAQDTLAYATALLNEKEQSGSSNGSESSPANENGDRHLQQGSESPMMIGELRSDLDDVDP
In short: as §1

[4] = target: T3, USP25 (UniProt Q9UHP3)
T3 sequence (whole entry): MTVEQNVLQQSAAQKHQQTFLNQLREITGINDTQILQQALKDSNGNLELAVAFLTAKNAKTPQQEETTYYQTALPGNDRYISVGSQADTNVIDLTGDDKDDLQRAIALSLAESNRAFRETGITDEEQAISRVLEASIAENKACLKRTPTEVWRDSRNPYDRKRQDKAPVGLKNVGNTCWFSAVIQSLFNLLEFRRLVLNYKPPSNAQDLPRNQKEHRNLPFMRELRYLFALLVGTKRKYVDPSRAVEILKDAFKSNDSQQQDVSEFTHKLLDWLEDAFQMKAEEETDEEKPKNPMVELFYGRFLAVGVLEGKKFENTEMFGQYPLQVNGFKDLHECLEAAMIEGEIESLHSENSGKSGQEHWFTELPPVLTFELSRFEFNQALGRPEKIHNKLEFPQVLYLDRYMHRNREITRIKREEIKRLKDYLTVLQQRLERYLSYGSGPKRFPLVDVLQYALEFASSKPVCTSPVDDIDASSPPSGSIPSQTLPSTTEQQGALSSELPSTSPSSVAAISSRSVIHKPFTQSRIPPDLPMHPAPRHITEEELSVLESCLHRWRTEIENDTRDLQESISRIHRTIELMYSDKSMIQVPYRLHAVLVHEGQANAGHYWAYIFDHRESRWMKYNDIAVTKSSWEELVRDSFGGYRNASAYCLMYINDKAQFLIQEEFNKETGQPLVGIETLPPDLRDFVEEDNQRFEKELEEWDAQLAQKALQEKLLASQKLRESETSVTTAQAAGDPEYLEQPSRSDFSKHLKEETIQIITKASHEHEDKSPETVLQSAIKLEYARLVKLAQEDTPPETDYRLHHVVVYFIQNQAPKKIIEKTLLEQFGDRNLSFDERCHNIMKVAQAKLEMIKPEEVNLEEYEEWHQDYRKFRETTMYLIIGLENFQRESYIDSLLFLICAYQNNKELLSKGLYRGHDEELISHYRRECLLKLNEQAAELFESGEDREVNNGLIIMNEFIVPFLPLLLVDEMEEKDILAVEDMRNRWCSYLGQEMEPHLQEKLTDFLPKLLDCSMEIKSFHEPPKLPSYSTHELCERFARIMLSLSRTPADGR
In short: as §1

[5] = target: T4, USP28 (UniProt Q96RU2)
T4 sequence (whole entry): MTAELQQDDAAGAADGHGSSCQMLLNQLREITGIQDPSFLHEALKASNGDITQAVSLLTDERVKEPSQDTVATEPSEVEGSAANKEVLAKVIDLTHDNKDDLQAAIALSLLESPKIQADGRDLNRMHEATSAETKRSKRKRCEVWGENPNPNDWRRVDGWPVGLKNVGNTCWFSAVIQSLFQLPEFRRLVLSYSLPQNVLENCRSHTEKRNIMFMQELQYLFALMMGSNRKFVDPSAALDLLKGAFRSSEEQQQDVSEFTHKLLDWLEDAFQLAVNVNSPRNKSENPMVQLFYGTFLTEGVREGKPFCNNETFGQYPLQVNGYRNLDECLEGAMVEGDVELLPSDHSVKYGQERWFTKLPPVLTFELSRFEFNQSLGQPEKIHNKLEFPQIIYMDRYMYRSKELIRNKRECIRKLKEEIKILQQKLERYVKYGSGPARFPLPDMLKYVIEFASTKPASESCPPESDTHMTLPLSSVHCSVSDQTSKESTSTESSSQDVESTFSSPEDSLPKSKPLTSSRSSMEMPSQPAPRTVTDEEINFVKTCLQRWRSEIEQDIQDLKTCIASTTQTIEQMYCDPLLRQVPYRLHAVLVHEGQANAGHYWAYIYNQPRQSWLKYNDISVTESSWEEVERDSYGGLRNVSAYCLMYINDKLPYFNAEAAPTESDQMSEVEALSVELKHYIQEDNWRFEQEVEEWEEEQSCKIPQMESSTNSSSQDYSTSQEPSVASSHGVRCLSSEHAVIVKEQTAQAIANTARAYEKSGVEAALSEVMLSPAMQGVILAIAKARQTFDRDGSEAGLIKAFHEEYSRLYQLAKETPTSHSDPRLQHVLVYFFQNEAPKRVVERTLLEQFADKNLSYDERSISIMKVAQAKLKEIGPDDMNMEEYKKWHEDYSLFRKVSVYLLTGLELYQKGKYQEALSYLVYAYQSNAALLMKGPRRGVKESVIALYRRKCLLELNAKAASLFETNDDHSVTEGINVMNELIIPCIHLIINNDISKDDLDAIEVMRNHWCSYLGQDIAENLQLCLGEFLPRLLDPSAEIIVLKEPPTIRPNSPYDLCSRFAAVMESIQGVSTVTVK
In short: as §1

Q: Which “log2 ratio of Biotin-Ahx-Ub-VS probe labelling” value (from here on “log2 ratio”) [1] does the source give for Cc1c(C#N)c(NC(=O)CCl)n(Cc2ccco2)c1C here?
A: -0.239

Q: What about the “log2 ratio” value [2] of the same compound?
A: -0.178

Q: And the “log2 ratio” value [3]?
A: -0.837

Q: And the “log2 ratio” value [4]?
A: -1.24 (active)

Q: And the “log2 ratio” value [5]?
A: -1.76 (active)
